Data published in PubChem BioAssay (Tox21).
Values without a mark were called inactive. Inconclusive results are not listed. A call without a number means that no potency is given here. Active and inactive are the calls of the source. The call rests on the fitted dose curve; in most records, active means well fitted curve in the direction sought with a large enough effect in the repeat runs; inconclusive means weak or mixed curves; inactive means no such curve, though single readings can be large; an effect the other way counts as inactive or inconclusive.

Key:
[1] = qHTS RealTime-Glo MT Cell Viability Assay in HepG2 cells - 40 hour (AID 1224870); further: nearly all actives have a fitted effect of over 50% in size; further: potency means the concentration at half of the fitted maximal effect
Summary of the method: (§1)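 Real-time viability: cells seeded at 600 per well together with NanoLuc and cell-permeant prosubstrate, compounds added after 5 h incubation. Luminescence tracked at 0, 8, 16, 24, 32 and 40 h of exposure.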

[2] = A CellTox Green Cytotoxicity Assay to monitor cytotoxicity in HEK293 cells - 40 hour (AID 1224871); further: nearly all actives have a fitted effect of over 45% in size; further: potency means the concentration at half of the fitted maximal effect
Summary of the method: (§2)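 Real-time, in one plate: 600 HEK293 cells/well with dead-cell DNA dye, pinned compound after 5 h, 37 C incubation over 40 h; viable cells give no appreciable fluorescence.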

[3] = qHTS RealTime-Glo MT Cell Viability Assay in HEK293 cells - 16 hour (AID 1224872); further: nearly all actives have a fitted effect of over 50% in size; further: potency means the concentration at half of the fitted maximal effect
Summary of the method: (§3)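 Homogeneous bioluminescent viability format in HEK293 cells (600 cells/well). Following 5 h at 37 C/5% CO2, 23 nL compound was pintooled; the signal was measured repeatedly during 40 h incubation.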

[4] = qHTS RealTime-Glo MT Cell Viability Assay in HepG2 cells - 8 hour (AID 1224873); further: nearly all actives have a fitted effect of over 55% in size
Summary of the method: as §1

[5] = A CellTox Green Cytotoxicity Assay to monitor cytotoxicity in HEK293 cells - 24 hour (AID 1224875); further: series mostly up to about 77 µM; nearly all actives have a fitted effect of over 45% in size
Summary of the method: as §2

[6] = A CellTox Green Cytotoxicity Assay to monitor cytotoxicity in HepG2 cells - 16 hour (AID 1224876); further: nearly all actives have a fitted effect of over 45% in size
Summary of the method: (§4)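 Cytotoxicity was tracked as dead-cell DNA fluorescence in HepG2 cells treated with test compounds at 37 C; each time-point value comes from one kinetic series spanning 0, 8, 16, 24, 32 and 40 h.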

[7] = qHTS RealTime-Glo MT Cell Viability Assay in HepG2 cells - 32 hour (AID 1224877); further: nearly all actives have a fitted effect of over 55% in size; further: potency means the concentration at half of the fitted maximal effect
Summary of the method: (§5)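 Cell number in HepG2 cultures estimated from NanoLuc luminescence generated by metabolic reduction of a prosubstrate by living cells. The homogeneous, nonlytic format allowed repeated reads at 0, 8, 16, 24, 32 and 40 h of compound exposure.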

[8] = A CellTox Green Cytotoxicity Assay to monitor cytotoxicity in HepG2 cells - 24 hour (AID 1224878); further: nearly all actives have a fitted effect of over 45% in size; further: potency means the concentration at half of the fitted maximal effect
Summary of the method: as §4

[9] = A CellTox Green Cytotoxicity Assay to monitor cytotoxicity in HepG2 cells - 40 hour (AID 1224879); further: nearly all actives have a fitted effect of over 40% in size; further: potency means the concentration at half of the fitted maximal effect
Summary of the method: as §4

[10] = qHTS RealTime-Glo MT Cell Viability Assay in HEK293 cells - 0 hour (AID 1224880)
Summary of the method: (§6)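 Kinetic, non-lysing viability readout. Seed HEK293 (600/well) with reagent, incubate 5 h at 37 C/5% CO2, pin 23 nL compound in DMSO, incubate at 37 C, read luminescence at 0, 8, 16, 24, 32, 40 h.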

[11] = A CellTox Green Cytotoxicity Assay to monitor cytotoxicity in HEK293 cells - 32 hour (AID 1224881); further: nearly all actives have a fitted effect of over 40% in size
Summary of the method: as §2

[12] = A CellTox Green Cytotoxicity Assay to monitor cytotoxicity in HepG2 cells - 32 hour (AID 1224883); further: nearly all actives have a fitted effect of over 50% in size; further: potency means the concentration at half of the fitted maximal effect
Summary of the method: as §4

[13] = A CellTox Green Cytotoxicity Assay to monitor cytotoxicity in HEK293 cells - 8 hour (AID 1224884); further: nearly all actives have a fitted effect of over 35% in size
Summary of the method: as §2

[14] = qHTS RealTime-Glo MT Cell Viability Assay in HepG2 cells - 16 hour (AID 1224885); further: nearly all actives have a fitted effect of over 50% in size; further: potency means the concentration at half of the fitted maximal effect
Summary of the method: as §5

[15] = A CellTox Green Cytotoxicity Assay to monitor cytotoxicity in HEK293 cells - 16 hour (AID 1224888); further: nearly all actives have a fitted effect of over 35% in size
Summary of the method: as §2

[16] = qHTS RealTime-Glo MT Cell Viability Assay in HepG2 cells - 0 hour (AID 1224889); further: nearly all actives have a fitted effect of over 50% in size; further: potency means the concentration at half of the fitted maximal effect
Summary of the method: as §5

[17] = qHTS RealTime-Glo MT Cell Viability Assay in HEK293 cells - 40 hour (AID 1224874); settings: RealTime-Glo luminescence; max response: active compounds read low; further: nearly all actives have a fitted effect of over 50% in size; further: potency means the concentration at half of the fitted maximal effect
Summary of the method: as §6

[18] = qHTS RealTime-Glo MT Cell Viability Assay in HEK293 cells - 24 hour (AID 1224886); further: nearly all actives have a fitted effect of over 50% in size; further: potency means the concentration at half of the fitted maximal effect
Summary of the method: as §3

[19] = A CellTox Green Cytotoxicity Assay to monitor cytotoxicity in HepG2 cells - 0 hour (AID 1224882); further: nearly all actives have a fitted effect of over 35% in size
Summary of the method: as §4

[20] = qHTS RealTime-Glo MT Cell Viability Assay in HEK293 cells - 8 hour (AID 1224887)
Summary of the method: as §6

Cc1ccc(S(=O)(=O)NC2CCCCC2)cc1
Potency [1]: inactive
Potency [2]: inactive
Potency [3]: inactive
Potency [4]: inactive
Potency [5]: inactive
Potency [6]: inactive
Potency [7]: inactive
Potency [8]: inactive
Potency [9]: inactive
Potency [10]: inactive
Potency [11]: inactive
Potency [12]: inactive
Potency [13]: inactive
Potency [14]: inactive
Potency [15]: inactive
Potency [16]: inactive

O=C(Nc1ccc([N+](=O)[O-])cc1)Nc1ccc([N+](=O)[O-])cc1
Potency [1]: inactive
Potency [2]: 13.4 µM (active)
Potency [4]: inactive
Potency [17]: 7.56 µM (active)
Potency [5]: inactive
Potency [6]: inactive
Potency [9]: 23.9 µM (active)
Potency [10]: inactive
Potency [13]: inactive
Potency [18]: 8.49 µM (active)
Potency [15]: inactive
Potency [16]: inactive

O=C(CCCCCCC(=O)Nc1ccccc1)NO
Potency [1]: 4.77 µM (active)
Potency [2]: inactive
Potency [3]: 2.68 µM (active)
Potency [17]: 2.39 µM (active)
Potency [5]: inactive
Potency [6]: inactive
Potency [8]: inactive
Potency [9]: 2.68 µM (active)
Potency [10]: inactive
Potency [11]: inactive
Potency [19]: inactive
Potency [12]: 2.68 µM (active)
Potency [13]: inactive
Potency [15]: inactive
Potency [16]: inactive

COc1ccc([C@@H]2Sc3ccccc3NC(=O)[C@@H]2O)cc1
Potency [1]: inactive
Potency [2]: inactive
Potency [3]: inactive
Potency [4]: inactive
Potency [5]: inactive
Potency [6]: inactive
Potency [7]: inactive
Potency [8]: inactive
Potency [10]: inactive
Potency [11]: inactive
Potency [19]: inactive
Potency [13]: inactive
Potency [14]: inactive
Potency [18]: inactive
Potency [15]: inactive
Potency [16]: inactive

CNC(=S)NC
Potency [1]: inactive
Potency [2]: inactive
Potency [3]: inactive
Potency [4]: inactive
Potency [5]: inactive
Potency [6]: inactive
Potency [7]: inactive
Potency [8]: inactive
Potency [9]: 54.9 µM (active)
Potency [10]: inactive
Potency [11]: inactive
Potency [19]: inactive
Potency [13]: inactive
Potency [14]: inactive
Potency [18]: inactive
Potency [15]: inactive
Potency [16]: inactive

OC/C(Br)=C(\Br)CO
Potency [1]: inactive
Potency [2]: inactive
Potency [3]: inactive
Potency [4]: inactive
max response [17]: 0.37%
Potency [6]: inactive
Potency [7]: inactive
Potency [8]: inactive
Potency [9]: inactive
Potency [10]: inactive
Potency [19]: inactive
Potency [12]: inactive
Potency [13]: inactive
Potency [14]: inactive
Potency [18]: inactive
Potency [20]: inactive
Potency [15]: inactive
Potency [16]: inactive

O=C(Nc1ccccc1)Nc1ccccc1
Potency [1]: inactive
Potency [2]: inactive
Potency [4]: inactive
Potency [5]: inactive
Potency [6]: inactive
Potency [7]: inactive
Potency [8]: inactive
Potency [9]: inactive
Potency [10]: inactive
Potency [11]: inactive
Potency [19]: inactive
Potency [12]: inactive
Potency [13]: inactive
Potency [14]: inactive
Potency [15]: inactive
Potency [16]: inactive

O=C(OCCOCCO)c1ccccc1Nc1cccc(C(F)(F)F)c1
Potency [1]: inactive
Potency [2]: 2.39 µM (active)
Potency [3]: inactive
Potency [4]: inactive
Potency [5]: inactive
Potency [7]: inactive
Potency [10]: inactive
Potency [11]: inactive
Potency [19]: inactive
Potency [13]: inactive
Potency [14]: inactive
Potency [18]: inactive
Potency [20]: inactive
Potency [15]: inactive
Potency [16]: inactive

COc1cc2c(cc1OC)-c1cc(=Nc3c(C)cc(C)cc3C)n(C)c(=O)n1CC2
Potency [1]: inactive
Potency [2]: inactive
Potency [3]: inactive
Potency [4]: inactive
Potency [5]: inactive
Potency [6]: inactive
Potency [7]: inactive
Potency [8]: inactive
Potency [9]: 21.3 µM (active)
Potency [10]: inactive
Potency [11]: inactive
Potency [14]: inactive
Potency [15]: inactive
Potency [16]: inactive

C[C@@H]1C[C@H]2[C@@H]3CCC4=CC(=O)C=C[C@]4(C)[C@@]3(F)[C@@H](O)C[C@]2(C)[C@@]1(O)C(=O)CO
Potency [1]: inactive
Potency [2]: inactive
Potency [3]: inactive
Potency [4]: inactive
Potency [5]: inactive
Potency [6]: inactive
Potency [7]: inactive
Potency [8]: inactive
Potency [9]: inactive
Potency [10]: inactive
Potency [11]: inactive
Potency [19]: inactive
Potency [12]: inactive
Potency [13]: inactive
Potency [14]: inactive
Potency [18]: inactive
Potency [20]: inactive
Potency [15]: inactive
Potency [16]: 22.2 µM (active)

CCCCCCCCCCCC(=O)[O][Sn]([CH2]CCC)([CH2]CCC)[O]C(=O)CCCCCCCCCCC
Potency [1]: 19 µM (active)
Potency [2]: 6.74 µM (active)
Potency [4]: inactive
Potency [17]: 7.56 µM (active)
Potency [5]: inactive
Potency [6]: inactive
Potency [7]: 19 µM (active)
Potency [8]: 19 µM (active)
Potency [10]: inactive
Potency [19]: inactive
Potency [12]: 19 µM (active)
Potency [18]: 7.56 µM (active)
Potency [20]: inactive
Potency [15]: inactive
Potency [16]: inactive

CC(COc1ccc(C(C)(C)C)cc1)OS(=O)OCCCl (stereo not drawn)
Potency [1]: inactive
Potency [2]: inactive
Potency [4]: inactive
Potency [17]: 0.391 µM (active)
Potency [5]: inactive
Potency [6]: inactive
Potency [7]: inactive
Potency [8]: inactive
Potency [9]: inactive
Potency [10]: inactive
Potency [11]: inactive
Potency [19]: inactive
Potency [12]: inactive
Potency [13]: inactive
Potency [14]: inactive
Potency [20]: inactive
Potency [15]: inactive
Potency [16]: inactive

O=C(CCCCCCCCC#CI)Oc1ccccc1
Potency [1]: 2.39 µM (active)
Potency [2]: inactive
Potency [3]: inactive
Potency [17]: 5.35 µM (active)
Potency [5]: inactive
Potency [6]: inactive
Potency [7]: 4.77 µM (active)
Potency [8]: inactive
Potency [9]: inactive
Potency [10]: inactive
Potency [11]: inactive
Potency [12]: inactive
Potency [13]: inactive
Potency [14]: 15.1 µM (active)
Potency [18]: inactive
Potency [20]: inactive
Potency [15]: inactive
Potency [16]: inactive

Nc1ccc(S(=O)(=O)O)c(N)c1
Potency [1]: inactive
Potency [2]: inactive
Potency [3]: inactive
Potency [4]: inactive
max response [17]: -8.29%
Potency [6]: inactive
Potency [7]: inactive
Potency [8]: inactive
Potency [10]: inactive
Potency [19]: inactive
Potency [12]: inactive
Potency [14]: inactive
Potency [18]: inactive
Potency [16]: inactive
